In all, about 52,000 compounds went through this assay and about 4,300 (8.3%) were called active. What follows is part of a selection rich in actives, with near analogues and random picks from the rest. A number with no mark means an inactive call. Cut-off read from the data, not from the text of the source: active = survival mostly below about 52% (no sharp cut-off); inactive = mostly above about 56%.

The values that follow come from PubChem BioAssay AID463173 (ICCB-Longwood Screening Facility, Harvard Medical School, 2010).

This assay has as its system DeltatarO mutant. Kind of assay: growth inhibition of S. aureus wild type versus tarO mutant, primary screen, teichoic acid synthesis inhibitors, RN4220, OD600 (AID 463173). The note with it: OD600, 18 h, stronger effect = lower value, screened at 18.75 µg/mL (by protocol).
Regarding `CCCn1c(=NC(=O)c2c(-c3c(F)cccc3Cl)noc2C)c(C(=O)OCC)cc2c(=O)n3ccccc3nc21`, the survival is 164%.
Regarding `CC(=O)N1CCCc2cc(S(=O)(=O)N3CCCC(C(=O)NCc4ccccc4Cl)C3)ccc21` (stereo not given), the survival was 95%.
Under `O=C(Cn1c(=O)c2cccn2c2ccccc21)NCc1ccccc1F` stands 84%; under `O=C(CCCSc1nc(-c2ccco2)cc(C(F)(F)F)n1)NC1CCCCC1`, 86%; under `CCN1CCN(c2ncnc3c2cnn3-c2ccc(C)cc2)CC1`, 101%.
Take `CCC1CN(C(=O)N2CCC(C(=O)N3CCN(c4cc(C)ccc4C)CC3)CC2)c2ccccc2O1` (stereo not given): the survival was 36% (active).
For the molecule `CC1=C(C(=O)Nc2ccc(C)cc2C)C(c2sccc2C)n2ncnc2N1` (stereo not given), the survival is 68%.
Under `COc1ccccc1CNC(=O)CCC1N=C2c3ccccc3N=C(SCc3ccc(C)cc3)N2C1=O` (stereo not given) stands 112%; under `CCc1ccc(NC(=O)CN(c2ccc(C)cc2)S(=O)(=O)c2c(C)nn(C)c2C)cc1`, 56%; under `Cc1ccc(NC2OC(=O)c3ccccc32)cc1` (stereo not given), 31% (active).
Next, `Cn1c(=O)c2c(nc(N3CCOCC3)n2Cc2ccccc2Cl)n(C)c1=O`: 46% (active); `Cc1cc(Br)ccc1NC(=O)CN1C(=O)c2cccnc2Sc2ccccc21`: 90%; `Cn1nccc1C(=O)NCc1ccc2c(c1)CCN2C(=O)c1ccccc1`: 90%.
In the case of `Cc1cccc(N2CCN(C(=O)C3CCN(C(=O)c4cc5sccc5n4C)CC3)CC2)c1C`, the survival was 53%.
As for `COc1ccc(CN2C(=O)N(c3ccc(F)cc3)C(=O)C2CC(=O)Nc2cc(OC)cc(OC)c2)cc1` (stereo not given), the survival was 81%.
For `Cc1ccc(CNC(=O)c2nnc(Cc3ccc(Cl)cc3)o2)cc1`, the survival is 99%.
Under `CC1CCc2c(sc3nnn(Cc4ccccc4)c(=O)c23)C1` (stereo not given) stands 3% (active).
For `Cc1ccc(NC(=O)c2ccc(Br)cc2)c(C(=O)c2ccccc2)c1`, the survival was -2% (active).
As for `O=C(NCCc1ccc(Cl)cc1)c1ccc(CS(=O)(=O)Cc2ccccc2F)o1`, the survival was -1% (active).
Next, `Cc1ccc(-n2ncc(C(=O)NCc3cccs3)c2C2CCN(C(=O)OC(C)(C)C)CC2)cc1C`: 91%.
In the case of `CC(C)CCNC(=O)c1ccc2c(c1)nc1n2CCCCC1`, the survival is 86%.
As to `COc1ccc(NC(=O)Cn2nnc(C(=O)Nc3ccc(C)c(F)c3)c2N)cc1Cl`, the survival was 118%.
For the molecule `CCOC(=O)c1c(NC(=O)CS(=O)(=O)c2ccc(C)cc2)sc2c1CCCCC2`, the survival was 66%.
As for `CC(=O)N1CCCc2cc(S(=O)(=O)N3CCCCC3)ccc21`, the survival was 47% (active).
Turning to `CCOC(=O)c1cc(S(=O)(=O)Nc2ccc(OC)c(Cl)c2)[nH]n1`, the survival was -4% (active).
Regarding `CC(C)COc1ccc(C(=O)N(Cc2ccc(N(C)C)cc2)Cc2ccco2)cc1`, the survival is 71%.
Under `COc1ccc(Cl)cc1NC(=O)CN(C)S(=O)(=O)c1ccc2c(c1)CCCN2C(C)=O` stands 78%; under `COc1ccc(NC(=O)CSc2nncn3c2cc2occc23)c(OC)c1`, 69%; under `Cc1ccc(C(=O)Nc2nc3n(n2)C(c2ccc(F)cc2)C=C(c2ccccc2)N3)cc1` (stereo not given), 43% (active).
Take `Cc1ccc(-n2c(=O)c3c4c(sc3n(CC(=O)c3ccc(Cl)cc3)c2=O)CCC4)cc1C`: the survival was 168%.
As to `COc1ccc(-c2cc(C(F)(F)F)nc(SCC(=O)N3CCCCC3C)n2)cc1OC` (stereo not given), the survival is 52%.
Take `COc1ccc(OC)c(/C=C(/C#N)c2nc(-c3ccc(-c4ccccc4)cc3)cs2)c1`: the survival was 52%.
As to `Cc1ccc(Nc2nnc(-c3ccc(C)c(S(=O)(=O)N4CCN(C)CC4)c3)c3ccccc23)cc1`, the survival is 80%.
As for `COc1ccc(N2CCN(C(=O)c3cccn3-c3nnc(N4CCCC4)s3)CC2)cc1`, the survival was 101%.
As to `COc1ccc(-c2onc(C)c2C)cc1S(=O)(=O)N1CCN(c2cc(C)ccc2C)CC1`, the survival was 81%.
As for `CCOC(=O)c1sc(NC(=O)C2c3ccccc3Oc3ccccc32)c(C(=O)OCC)c1C`, the survival is 124%.
`Cc1ccccc1NC(=O)C(C)Sc1nnc(-c2ccccc2C)o1` (stereo not given): the survival was 74%.
Regarding `COc1cc(NC(=O)c2cc3cc4ccc(OC)c(Cl)c4nc3s2)cc(OC)c1`, the survival is 98%.
`COCCn1c(=NC(=O)c2ccc3c(c2)OCCO3)sc2cc(C(=O)OC)ccc21`: the survival was 86%.
`CC1CCN(C(=O)Cn2c(SCC(=O)NC(C)(C)C)nc3ccccc32)CC1`: the survival is 92%.
As for `O=C(Nc1cccc2cccnc12)c1ccc(-c2cccc(Cl)c2)o1`, the survival is 3% (active).
`CCN(CC)S(=O)(=O)c1ccc2oc(C(=O)Nc3ccc(Br)cc3F)c(C)c2c1`: the survival is 69%.
Regarding `CC(C)(C)C(=O)N1c2ccccc2CCc2ccccc21`, the survival was 84%.
As to `Cc1cccc(N2CCN(S(=O)(=O)c3ccc4oc(=O)c5ncn(C)c5c4c3)CC2)c1C`, the survival is 77%.
Consider `CCOc1ccc2ncc3c(-c4cccc(OC)c4)nn(-c4ccccc4)c3c2c1`, for which the survival is 100%.
On to `CCCN(CCC)C(=O)CSc1nc2ccccc2c(=O)n1Cc1ccco1`, for which the survival is 83%.
As for `O=C(c1cccc(F)c1)N1CCC(c2c[nH]c3ccccc23)(c2c[nH]c3ccccc23)CC1`, the survival is 86%.
As for `COc1ccc(OCc2ccc(-c3nc(C#N)c(N4CCN(c5ccccc5)CC4)o3)o2)cc1`, the survival was 77%.
As to `COc1ccc(OC)c(CCNc2nc3cc(OC)c(OC)cc3c3nc(-c4cccnc4)nn23)c1`, the survival was 126%.
For `COc1ccc(S(=O)(=O)Nc2cccc(-c3ccc(N4CCCCCC4)nn3)c2)c(OC)c1`, the survival is 74%.
With `Cc1ccc2nc(NC(=O)CSc3cc(C)[nH]c(=O)n3)sc2c1`, the survival is 79%.
Under `Cc1cc(F)ccc1Nc1nc2ccccc2n2nnnc12` stands 111%.
Regarding `CC1CCC(NC(=O)c2ccc3c(c2)N(Cc2ccccc2F)C(=O)c2ccccc2S3(=O)=O)CC1` (stereo not given), the survival is 74%.
Regarding `CCCC12CN3CC(CCC)(CN(C1)C3c1ccc(OC(C)C)cc1)C2=O` (stereo not given), the survival is 21% (active).
With `COc1ccc(NC(=O)Cn2ncc3c(C)n(Cc4cccc(Cl)c4)c(C)c3c2=O)cc1`, the survival was 92%.
Under `COc1ccc(C2c3c(-c4c(C)cc(C)cc4O)n[nH]c3C(=O)N2Cc2ccco2)cc1` (stereo not given) stands 0% (active); under `Cc1ccccc1NC(=O)CN1C(=O)CCn2nc(-c3cccn3C)cc21`, 83%.
Consider `Cc1ccc(NC(=O)N2CC3CCCN3c3ccccc32)c(C)c1` (stereo not given), for which the survival is 86%.
Consider `CCCCOc1ccc(Cn2c(=O)oc3ccc(C)cc32)cc1OC`, for which the survival was 36% (active).
Consider `CCN(c1ccccc1C)S(=O)(=O)c1nnc(NC(=O)c2ccc(OC)c(OC)c2)s1`, for which the survival was 40% (active).
Regarding `CS(=O)(=O)c1ncc(N(Cc2ccco2)Cc2ccco2)c(C(=O)Nc2ccccc2Br)n1`, the survival is 53%.
For `Cc1ccc(CN(Cc2ccco2)C(=O)c2ccccc2Cl)o1`, the survival was 74%.
Consider `COc1ccc(CCNC(=O)c2cnn(-c3cccc(C)c3)c2C2CCN(C(=O)OC(C)(C)C)CC2)cc1OC`, for which the survival is 67%.
For the molecule `COc1ccccc1N1CCN(CCCNC(=O)c2cnn(-c3cccc(Cl)c3)c2C2CCN(C(=O)OC(C)(C)C)CC2)CC1`, the survival was 87%.
Consider `COc1cccc(NC(=O)c2c(-c3ccc(C)cc3)nnc3ccccc23)c1`, for which the survival was 78%.
Regarding `CCOC(=O)c1cnc2c(Cl)c(Cl)ccc2c1Nc1ccc(N(C)C)cc1`, the survival was 80%.
Under `CCOc1ccc(Nc2c(S(=O)(=O)c3ccc(C)cc3)cnc3ccc(OC)cc23)cc1` stands 59%; under `Cc1ccc(/C=C/C(=O)Nc2ccc3nc(N4CCC(C)CC4)cc(C)c3c2)cc1`, 122%; under `COc1ccc(CCNC(=O)CCS(=O)(=O)c2cc(Br)cc3c2N(C(C)=O)CC3)cc1OC`, 53%.
Next, `CCc1ccc(NC(=O)c2sc3nc(C)c(Cl)c(C)c3c2NC(=O)c2ccccc2)cc1`: 76%; `CC(C)c1ccc(NC(=O)N2CCN(c3ccc(Cl)c(Cl)c3)CC2)cc1`: 87%; `COc1ccc(S(=O)(=O)N(Cc2nc(-c3cccc(C)c3)no2)C2CCCCC2)cc1`: 57%.
Regarding `COc1cccc(N2CC(NC(=O)C3CCCC3)CC2=O)c1` (stereo not given), the survival is 46% (active).
Regarding `COCc1cc(C)nc2sc3c(c12)NC(c1ccc(O)cc1)N(c1ccc(OC)cc1)C3=O` (stereo not given), the survival is 76%.
As for `Cc1ccccc1Cn1c(C(=O)O)c(CNCc2cccc(F)c2)c2ccccc21`, the survival was 52% (active).
Regarding `CCn1c(=O)c(C(=O)Nc2ccc(Cl)cn2)c(O)c2ccccc21`, the survival was 95%.
As for `CCCC(=O)C1=C(c2cccc(OC)c2)N(C(=O)CCC)n2c(C)nnc2S1`, the survival is 85%.
Next, `COc1ccc(NC(=O)CN2CCN(Cc3ccccc3Cl)S2(=O)=O)cc1Cl`: 41%; `CCCCc1cc(O)c(CCCC)c(O)c1`: 12% (active); `CCc1ccc(CN(C(=O)c2nc(SC)ncc2Cl)C2CCS(=O)(=O)C2)cc1` (stereo not given): 71%.
Turning to `COc1ccc(Br)c2c1-c1nc(NC(=O)c3ccc(F)cc3)sc1C2`, the survival was 67%.
As to `CCOC(=O)c1c(NC(=O)c2cc(=O)c3ccc(C)cc3o2)sc(C)c1C`, the survival was 100%.
Consider `CN(C)CCNC(=O)C(=O)NCC(c1cccnc1)N1CCN(c2ccccc2)CC1` (stereo not given), for which the survival was 54% (active).
`Cc1ccc(N(CC(=O)NC(C)c2ccccc2)S(=O)(=O)c2c(C)noc2C)cc1` (stereo not given): the survival is 74%.
For the molecule `COc1cccc(NC(=O)c2oc3ccccc3c2NC(=O)c2cc3ccccc3o2)c1`, the survival was 51%.
For `Cc1cccc(NC(=O)NCCOCCn2c(=O)oc3ccccc32)c1C`, the survival was 99%.
`CCOC(=O)c1c(NC(=O)c2nc(SCC)ncc2Cl)sc2c1CCCC2`: the survival is 91%.
In the case of `COc1ccccc1CNC(=O)CCn1c(=O)c2ccccc2n(CC(=O)Nc2ccc(C)cc2Cl)c1=O`, the survival is 77%.
Consider `COc1ccc(C(=O)CSc2nc(C)cc(C)n2)cc1C`, for which the survival was 104%.
Turning to `CC(=O)Nc1ccc(/C=C/c2nc(-c3ccccc3O)n(-c3ccccc3)n2)cc1`, the survival is 84%.
`CCN(CC)CCNC(=O)c1c(C)oc2ncn(C)c(=O)c12`: the survival was 91%.
Next, `Cc1cccc(CNC(=O)CS(=O)(=O)c2cccc3nsnc23)c1`: 78%.
Under `Cc1ccc2nc(N3CCN(c4ccccc4F)CC3)c3nnnn3c2c1` stands 87%.
As for `CCc1cccc(NC(=O)Cc2nc(-c3ccc(OC)cc3)no2)c1`, the survival is 77%.
Regarding `CCOc1ccc(C2N3CC4(C(C)C)CN2CC(C(C)C)(C3)C4=O)cc1OC` (stereo not given), the survival was 91%.
